Data published in PMC7862700, “An all-to-all approach to the identification of sequence-specific readers for epigenetic DNA modifications on cytosine”.

What was measured:
Test in all cases: DAPPL (digital affinity profiling via proximity ligation, sequencing); 10 mM Tris-HCl pH 7.5, 50 mM NaCl, 1 mM DTT, 4% glycerol, room temperature, 30 min; GST-TFs on glutathione beads, 16-mer random dsDNA library, 0.1% formaldehyde crosslink after washing; high values mean tight binding
[1] = target: T1, FLI1 (Homo sapiens, UniProt Q01543 1-452); details: protein: recombinant; tags: N-terminal GST; dsDNA, one strand shown
T1 sequence: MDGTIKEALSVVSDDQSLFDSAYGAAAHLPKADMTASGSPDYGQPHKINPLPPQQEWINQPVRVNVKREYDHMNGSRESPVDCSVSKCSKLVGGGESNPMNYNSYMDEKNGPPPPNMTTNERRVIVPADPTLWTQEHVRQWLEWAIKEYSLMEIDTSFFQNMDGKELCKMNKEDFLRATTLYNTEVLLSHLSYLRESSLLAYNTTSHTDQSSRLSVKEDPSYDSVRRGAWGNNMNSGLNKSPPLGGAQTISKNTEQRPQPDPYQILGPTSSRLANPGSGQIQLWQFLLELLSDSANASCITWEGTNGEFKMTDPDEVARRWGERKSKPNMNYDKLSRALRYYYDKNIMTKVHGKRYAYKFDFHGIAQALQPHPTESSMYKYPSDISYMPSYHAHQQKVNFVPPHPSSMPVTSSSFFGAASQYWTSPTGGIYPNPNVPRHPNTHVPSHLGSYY
Summary of the method: (§1)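 Pools of DNA-barcoded human transcription factors, expressed in yeast as GST fusions on glutathione beads and combined with a tag-only sample, were incubated with 200 nmole of a 16-mer random double-stranded DNA library. Incubation took 30 min at room temperature in Tris/NaCl/DTT/glycerol buffer and was followed by washing, 0.1% formaldehyde crosslinking, proximity ligation (BsaI/T4 ligase, 1 h, 37 °C), PCR amplification and sequencing on an Illumina NextSeq500. Binding signal is the ratio of a hexamer's read frequency for a factor to its frequency for the tag-only sample.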

[2] = target: T2, ELK1 (Homo sapiens, UniProt P19419 1-428); details: protein: recombinant; tags: N-terminal GST; dsDNA, one strand shown
T2 sequence: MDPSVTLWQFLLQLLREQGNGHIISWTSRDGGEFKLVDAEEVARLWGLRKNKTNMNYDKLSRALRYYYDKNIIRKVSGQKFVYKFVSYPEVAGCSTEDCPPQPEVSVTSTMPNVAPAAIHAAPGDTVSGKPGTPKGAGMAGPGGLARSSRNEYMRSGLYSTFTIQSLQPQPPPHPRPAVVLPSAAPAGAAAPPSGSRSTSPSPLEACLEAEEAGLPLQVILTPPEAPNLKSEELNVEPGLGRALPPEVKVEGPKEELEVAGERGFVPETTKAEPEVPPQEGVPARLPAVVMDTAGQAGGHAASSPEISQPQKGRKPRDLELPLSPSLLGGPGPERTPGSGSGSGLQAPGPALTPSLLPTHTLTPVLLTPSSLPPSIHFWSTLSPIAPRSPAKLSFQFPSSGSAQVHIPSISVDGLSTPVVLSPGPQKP
Summary of the method: as §1

[3] = target: T3, GABPA (Homo sapiens, UniProt Q06546 1-454); details: protein: recombinant; tags: N-terminal GST; dsDNA, one strand shown
T3 sequence: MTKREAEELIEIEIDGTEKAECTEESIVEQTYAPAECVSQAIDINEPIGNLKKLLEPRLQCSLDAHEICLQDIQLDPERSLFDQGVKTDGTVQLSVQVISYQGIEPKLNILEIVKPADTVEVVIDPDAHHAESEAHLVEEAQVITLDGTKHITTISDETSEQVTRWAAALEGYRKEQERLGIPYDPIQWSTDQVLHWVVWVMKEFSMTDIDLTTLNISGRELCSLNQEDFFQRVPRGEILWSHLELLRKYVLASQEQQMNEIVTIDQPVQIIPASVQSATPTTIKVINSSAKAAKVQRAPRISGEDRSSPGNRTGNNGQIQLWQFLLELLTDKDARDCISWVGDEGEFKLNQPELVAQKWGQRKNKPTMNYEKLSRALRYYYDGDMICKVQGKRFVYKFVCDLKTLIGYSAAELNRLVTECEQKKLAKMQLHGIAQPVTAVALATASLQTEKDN
Summary of the method: as §1

[4] = target: T4, ERG (Homo sapiens, UniProt P11308 1-479); details: protein: recombinant; tags: N-terminal GST; dsDNA, one strand shown
T4 sequence: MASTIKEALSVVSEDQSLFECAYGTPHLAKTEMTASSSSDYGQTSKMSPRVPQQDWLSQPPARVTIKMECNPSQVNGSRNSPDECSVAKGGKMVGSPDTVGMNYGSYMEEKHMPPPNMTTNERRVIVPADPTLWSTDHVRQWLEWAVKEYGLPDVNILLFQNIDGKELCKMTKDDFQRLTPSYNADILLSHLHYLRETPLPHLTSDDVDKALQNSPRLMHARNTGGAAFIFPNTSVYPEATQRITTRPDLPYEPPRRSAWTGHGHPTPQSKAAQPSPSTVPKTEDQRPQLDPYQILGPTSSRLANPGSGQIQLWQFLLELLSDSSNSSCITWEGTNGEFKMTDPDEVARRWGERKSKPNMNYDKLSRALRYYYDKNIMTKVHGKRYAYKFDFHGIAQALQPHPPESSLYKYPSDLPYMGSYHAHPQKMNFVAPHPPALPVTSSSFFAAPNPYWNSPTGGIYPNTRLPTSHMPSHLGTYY
Summary of the method: as §1

[5] = target: ELF1 (Homo sapiens, UniProt P32519 1-619); details: protein: recombinant; tags: N-terminal GST; dsDNA, one strand shown
Summary of the method: as §1

[6] = target: T5, EHF (Homo sapiens, UniProt Q9NZC4 1-300); details: protein: recombinant; tags: N-terminal GST; dsDNA, one strand shown
T5 sequence: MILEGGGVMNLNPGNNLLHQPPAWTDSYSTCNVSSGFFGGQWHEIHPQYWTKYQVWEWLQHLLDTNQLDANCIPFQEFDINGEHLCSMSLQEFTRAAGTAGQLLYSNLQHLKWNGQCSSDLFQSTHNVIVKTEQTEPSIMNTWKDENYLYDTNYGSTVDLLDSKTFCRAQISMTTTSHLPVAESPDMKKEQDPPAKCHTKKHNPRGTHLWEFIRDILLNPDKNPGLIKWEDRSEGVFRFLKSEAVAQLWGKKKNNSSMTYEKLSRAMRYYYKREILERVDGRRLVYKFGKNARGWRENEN
Summary of the method: as §1

[7] = target: SPI1 (Homo sapiens, UniProt P17947 1-270); details: protein: recombinant; tags: N-terminal GST; dsDNA, one strand shown
Summary of the method: as §1

[8] = target: SPIB (Homo sapiens, UniProt Q01892 1-262); details: protein: recombinant; tags: N-terminal GST; dsDNA, one strand shown
Summary of the method: as §1

[9] = target: T6, FEV (Homo sapiens, UniProt Q99581 1-238); details: protein: recombinant; tags: N-terminal GST; dsDNA, one strand shown
T6 sequence: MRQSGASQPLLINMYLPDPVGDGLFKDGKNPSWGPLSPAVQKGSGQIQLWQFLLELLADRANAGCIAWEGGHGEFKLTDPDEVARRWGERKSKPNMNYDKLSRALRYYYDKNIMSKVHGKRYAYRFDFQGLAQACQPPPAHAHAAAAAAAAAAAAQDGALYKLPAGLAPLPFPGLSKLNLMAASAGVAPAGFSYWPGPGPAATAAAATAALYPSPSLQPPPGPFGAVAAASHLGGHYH
Summary of the method: as §1

[10] = target: ETV5 (Homo sapiens, UniProt P41161 1-510); details: protein: recombinant; tags: N-terminal GST; dsDNA, one strand shown
Summary of the method: as §1

[11] = target: HSF1 (Homo sapiens, UniProt Q00613 1-529); details: protein: recombinant; tags: N-terminal GST; chain copies: 3; dsDNA, one strand shown
Summary of the method: as §1

[12] = target: T7, SPIC (Homo sapiens, UniProt Q8N5J4 1-248); details: protein: recombinant; tags: N-terminal GST; dsDNA, one strand shown
T7 sequence: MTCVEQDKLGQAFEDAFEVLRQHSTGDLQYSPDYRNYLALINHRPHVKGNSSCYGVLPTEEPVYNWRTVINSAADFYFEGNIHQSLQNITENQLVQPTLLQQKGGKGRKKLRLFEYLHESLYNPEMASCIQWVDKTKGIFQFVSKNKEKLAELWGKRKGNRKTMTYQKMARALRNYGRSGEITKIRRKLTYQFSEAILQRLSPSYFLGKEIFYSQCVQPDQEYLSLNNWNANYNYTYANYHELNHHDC
Summary of the method: as §1

[13] = target: ELF4 (Homo sapiens, UniProt Q99607 1-663); details: protein: recombinant; tags: N-terminal GST; dsDNA, one strand shown
Summary of the method: as §1

[14] = target: T8, ELK4 (Homo sapiens, UniProt P28324-2 1-405); details: protein: recombinant; tags: N-terminal GST; dsDNA, one strand shown
T8 sequence: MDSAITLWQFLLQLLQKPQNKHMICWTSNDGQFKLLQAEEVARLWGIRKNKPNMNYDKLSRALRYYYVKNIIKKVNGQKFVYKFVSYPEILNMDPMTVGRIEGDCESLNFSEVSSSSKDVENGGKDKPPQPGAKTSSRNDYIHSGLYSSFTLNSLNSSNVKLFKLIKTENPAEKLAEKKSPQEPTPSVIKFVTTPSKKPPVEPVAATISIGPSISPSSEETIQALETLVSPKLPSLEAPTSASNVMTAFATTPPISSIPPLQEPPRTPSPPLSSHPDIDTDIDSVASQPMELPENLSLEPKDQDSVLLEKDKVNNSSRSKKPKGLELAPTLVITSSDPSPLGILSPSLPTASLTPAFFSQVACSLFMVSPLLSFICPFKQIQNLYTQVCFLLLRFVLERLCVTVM
Summary of the method: as §1

[15] = target: T9, ETV2 (Homo sapiens, UniProt O00321 1-342); details: protein: recombinant; tags: N-terminal GST; dsDNA, one strand shown
T9 sequence: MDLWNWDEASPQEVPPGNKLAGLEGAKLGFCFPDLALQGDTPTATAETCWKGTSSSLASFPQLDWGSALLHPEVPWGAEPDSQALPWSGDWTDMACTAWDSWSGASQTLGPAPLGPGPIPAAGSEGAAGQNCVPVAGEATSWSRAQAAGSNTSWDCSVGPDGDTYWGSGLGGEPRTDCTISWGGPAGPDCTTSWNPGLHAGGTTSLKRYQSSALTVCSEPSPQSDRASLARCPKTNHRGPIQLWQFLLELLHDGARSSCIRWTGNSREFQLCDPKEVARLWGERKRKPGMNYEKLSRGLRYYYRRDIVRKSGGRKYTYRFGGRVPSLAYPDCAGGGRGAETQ
Summary of the method: as §1

[16] = target: T10, ELF3 (Homo sapiens, UniProt P78545 1-371); details: protein: recombinant; tags: N-terminal GST; dsDNA, one strand shown
T10 sequence: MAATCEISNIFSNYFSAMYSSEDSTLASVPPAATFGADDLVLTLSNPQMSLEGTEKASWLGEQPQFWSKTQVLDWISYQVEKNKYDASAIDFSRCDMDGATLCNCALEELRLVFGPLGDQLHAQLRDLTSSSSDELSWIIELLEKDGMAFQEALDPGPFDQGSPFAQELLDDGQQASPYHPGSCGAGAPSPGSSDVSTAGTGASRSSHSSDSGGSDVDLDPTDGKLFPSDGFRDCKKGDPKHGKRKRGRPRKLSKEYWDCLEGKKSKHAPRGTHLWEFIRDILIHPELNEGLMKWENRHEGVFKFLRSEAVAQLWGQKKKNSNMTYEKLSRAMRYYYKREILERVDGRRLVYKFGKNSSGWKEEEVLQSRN
Summary of the method: as §1

[17] = target: CRX (Homo sapiens, UniProt O43186 1-299); details: protein: recombinant; tags: N-terminal GST; dsDNA, one strand shown
Summary of the method: as §1

[18] = target: ETV1 (Homo sapiens, UniProt P50549 1-477); details: protein: recombinant; tags: N-terminal GST; dsDNA, one strand shown
Summary of the method: as §1

Sequence of ETV1 (P50549 whole entry): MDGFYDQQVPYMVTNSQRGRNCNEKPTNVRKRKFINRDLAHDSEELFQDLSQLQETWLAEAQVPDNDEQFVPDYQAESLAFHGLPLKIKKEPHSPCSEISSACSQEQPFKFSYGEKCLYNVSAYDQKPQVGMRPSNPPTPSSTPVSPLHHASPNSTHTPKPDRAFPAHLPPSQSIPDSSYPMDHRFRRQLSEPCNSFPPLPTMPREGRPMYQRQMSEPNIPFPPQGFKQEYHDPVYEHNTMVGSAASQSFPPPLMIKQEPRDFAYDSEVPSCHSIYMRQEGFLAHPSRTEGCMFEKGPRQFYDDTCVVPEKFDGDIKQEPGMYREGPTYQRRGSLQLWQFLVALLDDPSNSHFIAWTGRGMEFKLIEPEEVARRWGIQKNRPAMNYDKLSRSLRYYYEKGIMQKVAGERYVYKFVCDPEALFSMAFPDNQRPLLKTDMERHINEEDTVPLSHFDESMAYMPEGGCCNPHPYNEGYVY
Sequence of ELF4 (Q99607 whole entry): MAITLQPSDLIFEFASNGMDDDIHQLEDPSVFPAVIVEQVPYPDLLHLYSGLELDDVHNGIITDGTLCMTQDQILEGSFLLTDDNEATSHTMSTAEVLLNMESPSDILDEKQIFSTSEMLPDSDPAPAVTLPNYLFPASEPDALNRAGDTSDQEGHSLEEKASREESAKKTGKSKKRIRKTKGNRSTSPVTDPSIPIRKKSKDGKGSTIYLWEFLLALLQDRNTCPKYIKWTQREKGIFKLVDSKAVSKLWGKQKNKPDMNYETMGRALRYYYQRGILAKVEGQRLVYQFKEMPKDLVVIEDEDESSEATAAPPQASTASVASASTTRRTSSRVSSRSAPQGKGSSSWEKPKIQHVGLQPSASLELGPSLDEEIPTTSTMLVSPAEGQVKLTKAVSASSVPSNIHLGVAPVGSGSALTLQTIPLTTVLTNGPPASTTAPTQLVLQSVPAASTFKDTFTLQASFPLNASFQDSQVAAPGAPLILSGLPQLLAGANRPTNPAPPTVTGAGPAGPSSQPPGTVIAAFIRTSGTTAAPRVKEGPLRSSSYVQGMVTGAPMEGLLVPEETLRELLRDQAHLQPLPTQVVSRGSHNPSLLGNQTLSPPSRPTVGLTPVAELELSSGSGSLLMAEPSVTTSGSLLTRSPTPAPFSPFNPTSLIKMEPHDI
Sequence of HSF1 (Q00613 whole entry): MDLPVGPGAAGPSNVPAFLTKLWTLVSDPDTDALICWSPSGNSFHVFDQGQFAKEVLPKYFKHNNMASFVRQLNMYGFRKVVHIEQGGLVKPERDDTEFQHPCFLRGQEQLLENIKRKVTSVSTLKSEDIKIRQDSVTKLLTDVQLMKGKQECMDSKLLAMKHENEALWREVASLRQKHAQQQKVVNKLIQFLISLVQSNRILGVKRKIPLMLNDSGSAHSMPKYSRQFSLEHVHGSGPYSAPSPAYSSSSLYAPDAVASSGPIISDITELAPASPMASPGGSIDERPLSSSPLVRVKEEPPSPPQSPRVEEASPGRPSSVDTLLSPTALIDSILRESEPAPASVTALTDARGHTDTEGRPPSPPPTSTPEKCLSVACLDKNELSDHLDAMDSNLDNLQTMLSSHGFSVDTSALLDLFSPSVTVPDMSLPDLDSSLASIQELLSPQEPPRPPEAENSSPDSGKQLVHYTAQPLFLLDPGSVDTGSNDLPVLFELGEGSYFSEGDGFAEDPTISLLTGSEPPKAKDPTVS
Sequence of SPIB (Q01892 whole entry): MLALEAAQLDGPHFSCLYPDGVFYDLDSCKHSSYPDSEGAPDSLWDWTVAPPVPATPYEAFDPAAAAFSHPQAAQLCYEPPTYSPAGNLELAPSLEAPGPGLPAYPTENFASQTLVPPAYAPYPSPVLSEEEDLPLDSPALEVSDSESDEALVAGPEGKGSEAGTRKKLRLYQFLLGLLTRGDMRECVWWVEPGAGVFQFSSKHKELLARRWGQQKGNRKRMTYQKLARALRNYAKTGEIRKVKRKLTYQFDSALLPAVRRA
Sequence of ELF1 (P32519 whole entry): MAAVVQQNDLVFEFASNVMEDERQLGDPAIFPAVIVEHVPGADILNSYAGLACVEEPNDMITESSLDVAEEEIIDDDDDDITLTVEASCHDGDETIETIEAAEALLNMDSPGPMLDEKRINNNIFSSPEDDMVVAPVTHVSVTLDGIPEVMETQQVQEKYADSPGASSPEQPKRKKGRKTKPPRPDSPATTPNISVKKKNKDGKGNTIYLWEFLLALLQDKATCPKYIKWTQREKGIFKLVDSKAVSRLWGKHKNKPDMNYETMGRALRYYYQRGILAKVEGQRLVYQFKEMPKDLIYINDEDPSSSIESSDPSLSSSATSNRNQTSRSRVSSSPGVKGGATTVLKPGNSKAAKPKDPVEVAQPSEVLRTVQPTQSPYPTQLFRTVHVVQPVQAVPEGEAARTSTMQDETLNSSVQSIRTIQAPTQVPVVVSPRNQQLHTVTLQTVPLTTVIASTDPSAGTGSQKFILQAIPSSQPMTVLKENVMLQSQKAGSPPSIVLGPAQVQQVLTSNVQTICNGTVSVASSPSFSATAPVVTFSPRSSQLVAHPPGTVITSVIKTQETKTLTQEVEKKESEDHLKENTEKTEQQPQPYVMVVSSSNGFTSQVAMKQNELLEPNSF
Sequence of ETV5 (P41161 whole entry): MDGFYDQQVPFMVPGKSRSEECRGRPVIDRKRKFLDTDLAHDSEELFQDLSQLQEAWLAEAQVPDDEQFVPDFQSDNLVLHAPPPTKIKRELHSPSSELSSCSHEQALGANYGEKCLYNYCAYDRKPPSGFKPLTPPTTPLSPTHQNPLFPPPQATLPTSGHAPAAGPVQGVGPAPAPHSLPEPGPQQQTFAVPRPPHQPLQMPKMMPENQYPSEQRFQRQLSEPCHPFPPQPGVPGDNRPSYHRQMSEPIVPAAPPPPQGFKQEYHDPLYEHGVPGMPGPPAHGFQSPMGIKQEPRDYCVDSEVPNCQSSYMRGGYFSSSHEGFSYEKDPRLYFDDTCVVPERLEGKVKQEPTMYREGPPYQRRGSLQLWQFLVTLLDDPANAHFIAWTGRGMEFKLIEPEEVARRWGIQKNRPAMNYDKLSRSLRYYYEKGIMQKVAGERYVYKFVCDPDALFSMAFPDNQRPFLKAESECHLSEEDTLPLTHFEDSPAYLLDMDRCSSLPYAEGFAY
Sequence of CRX (O43186 whole entry): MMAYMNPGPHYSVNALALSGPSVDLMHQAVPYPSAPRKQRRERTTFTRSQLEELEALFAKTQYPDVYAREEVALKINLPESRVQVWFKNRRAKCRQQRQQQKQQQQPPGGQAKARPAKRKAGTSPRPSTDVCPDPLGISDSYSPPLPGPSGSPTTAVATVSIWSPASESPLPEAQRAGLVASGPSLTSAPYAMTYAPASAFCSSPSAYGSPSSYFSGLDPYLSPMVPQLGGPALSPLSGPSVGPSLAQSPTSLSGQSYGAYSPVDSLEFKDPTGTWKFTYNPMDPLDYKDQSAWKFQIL

In the case of GTATAA, the binding signal [1] is reported as 1.02 fold enrichment (6-mer frequency, TF over GST control), the binding signal [2] is reported as 1.21 fold enrichment (6-mer frequency, TF over GST control) and the binding signal [3] is reported as 1.06 fold enrichment (6-mer frequency, TF over GST control). The binding signal [4] was 1.06 fold enrichment (6-mer frequency, TF over GST control), the binding signal [5] was 1.06 fold enrichment (6-mer frequency, TF over GST control) and the binding signal [6] was 1.09 fold enrichment (6-mer frequency, TF over GST control). For the same sequence, the binding signal [7] was 1.12 fold enrichment (6-mer frequency, TF over GST control), the binding signal [8] was 1.19 fold enrichment (6-mer frequency, TF over GST control) and the binding signal [9] was 1.01 fold enrichment (6-mer frequency, TF over GST control). For the same sequence, the binding signal [10] was 1.1 fold enrichment (6-mer frequency, TF over GST control), the binding signal [11] was 1.16 fold enrichment (6-mer frequency, TF over GST control) and the binding signal [12] was 1.07 fold enrichment (6-mer frequency, TF over GST control). For the same sequence, the binding signal [13] was 1.05 fold enrichment (6-mer frequency, TF over GST control), the binding signal [14] was 1.08 fold enrichment (6-mer frequency, TF over GST control) and the binding signal [15] was 1.18 fold enrichment (6-mer frequency, TF over GST control). The binding signal [16] was 1.14 fold enrichment (6-mer frequency, TF over GST control), the binding signal [17] was 1.41 fold enrichment (6-mer frequency, TF over GST control) and the binding signal [18] was 1.14 fold enrichment (6-mer frequency, TF over GST control).
